Screens: PubChem BioAssay, National Center for Advancing Translational Sciences (NCATS)
HT1080NT lethal: kills 2HG-producing HT-1080-NT fibrosarcoma cells; HT-1080-NT fibrosarcoma viability, CellTiter-Glo ATP luminescence, 48 h; Potency, µM (doses to about 46.1 µM), inactives show top-dose activity, negative = less viability, actives largely listed as cytotoxic; 360,000 tested, 1.6% active;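 note: NT is the 2HG producing partner of a matched IDH1 knockdown line; potency is the fitted concentration of half-maximal effect; 0% = DMSO-treated cells and -100% = media-only wells without cells; nearly all actives have a fitted effect of over 55% in size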
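Viability by CellTiter-Glo luminescence after 48 h compound exposure at 37C of HT-1080-NT cells (750/well, RPMI, 5% FBS). % activity scaled between DMSO wells and medium-only wells, then curve-fitted and categorized by curve class.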
IL1B secr inh: inflammasome signaling inhibition, IL-1 beta readout; THP-1 LPS/ATP IL-1B secretion, AlphaLISA, 16 h; active compounds read low; activity change, % at 57.5 µM; 360,000 tested, 4.7% active; AID 743279; in the data active = activity change below about -50%; inconclusive = mostly about -30% to -49%
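Secreted IL-1B measured by AlphaLISA bead assay after 16 h compound exposure of THP-1 cells; compounds (final up to 57.5 uM) added 1 h before LPS (250 ng/mL) and ATP (1.25 mM) stimulation; lower signal means less secretion.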
DT40 TDP1 no CPT: qHTS for Inhibitors of human tyrosyl-DNA phosphodiesterase 1 (TDP1): qHTS in cells in absence of CPT | DT40 Tdp1-/- hTDP1 cells, no CPT, ATP luminescence, 48 h | Potency, µM (highest dose often 46.2 µM), inactives show at the top dose activity change, negative = growth inhibition, actives largely listed as inhibitors | 420,000 tested, 15% active; note: potency is the fitted concentration of half-maximal effect; nearly all actives have a fitted effect of over 55% in size
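Growth of hTDP1-complemented DT40 Tdp1-knockout cells is measured by ATP luminescence after at least 48 hr compound exposure at 37 °C, with DMSO substituting for the 20 nM CPT used in the parallel screen.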
DT40 TDP1 CPT: DT40-hTDP1 cell growth loss with CPT; chicken DT40 Tdp1-/-;hTDP1 cells + 20 nM CPT, ATP luminescence, 48 h; AID 686979; 420,000 tested, 12% active; Potency, µM (top dose mostly 46.2 µM), for inactives: at the top dose activity change, negative = growth inhibition, hits mostly inhibitors; note: potency is the fitted concentration of half-maximal effect; nearly all actives have a fitted effect of over 55% in size
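Chicken DT40 Tdp1-/- cells complemented with human TDP1, 400 cells/well, exposed to compounds plus 20 nM camptothecin for at least 48 h at 37 C; viability read as ATP content by CellTiter-Glo luminescence.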
HT1080 IDH1KD tx: toxicity to HT-1080 IDH1 knockdown cells (counter line); HT-1080 IDH1 knockdown viability, ATP luminescence, 48 h; Potency, µM (series often up to 46.1 µM), inactives show top-dose activity, negative = toxicity, usual class: cytotoxic; 360,000 tested, 2% active;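 note: potency is the fitted concentration of half-maximal effect; 0% = DMSO wells and -100% = cell-free medium wells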
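In this qHTS, HT-1080 cells depleted of IDH1 are exposed for 48 h at 37 °C to compound titrations. Toxicity is scored from CellTiter-Glo luminescence, with DMSO as full viability and medium alone as none.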
* marks the source's active call; other numbers are inactive results. Compounds with a hit are over-represented: about 19% of the library has one in this group of screens. Unless noted, calls come from the whole dose curve; as a rule, active = well fitted curve in the direction sought with a large enough effect; inconclusive = small, poorly fitted or top-dose-only effect, or another doubt; inactive = no such curve, though single readings can be large; an effect the other way counts as inactive or inconclusive. Unless noted, % is set by controls: 0 for no effect and ±100 for the full control effect.

For COc1ccc(NC(=O)CCC(=O)c2cccs2)cc1S(=O)(=O)Nc1ccc(Cl)cc1 the results were HT1080NT lethal -5%, DT40 TDP1 no CPT 0%, DT40 TDP1 CPT -18% and HT1080 IDH1KD tx 0.82µM*.
Screening Cc1c(Cl)ccc2c1NC(=O)[C@]21N[C@@H](Cc2ccccc2)[C@H]2C(=O)N(c3ccc(F)cc3)C(=O)[C@H]21 returned HT1080NT lethal -22%, IL1B secr inh -17, DT40 TDP1 no CPT inconclusive, DT40 TDP1 CPT inconclusive and HT1080 IDH1KD tx inconclusive.
Screening COC[C@H]1CCCN1[C@@H]1CS(=O)(=O)N[C@H]1COCc1ccccc1 returned HT1080NT lethal 19%, IL1B secr inh 30, DT40 TDP1 no CPT -28%, DT40 TDP1 CPT -19% and HT1080 IDH1KD tx 16%.
`CCn1c(C(=O)N2CCCC(C(=O)O)C2)cc2sccc21` (stereo not drawn) gave HT1080NT lethal -5%, IL1B secr inh 8, DT40 TDP1 no CPT -7%, DT40 TDP1 CPT -12% and HT1080 IDH1KD tx -4%.
`COc1ccccc1NC(=O)N1CCN(c2cc(-c3ccccc3)nc3ncnn23)CC1` gave HT1080NT lethal 0%, IL1B secr inh inconclusive, DT40 TDP1 no CPT 4.1µM*, DT40 TDP1 CPT 4.6µM* and HT1080 IDH1KD tx 11%.
For CCc1ccc(S(=O)(=O)/N=C2\C=C(Nc3ccc(O)cc3)C(=O)c3ccccc32)cc1 the results were HT1080NT lethal 2.9µM*, IL1B secr inh -103*, DT40 TDP1 no CPT 3.3µM*, DT40 TDP1 CPT 4.1µM* and HT1080 IDH1KD tx 2.9µM*.
`Cn1c(=O)c2cc(NC(=O)NCc3ccc(F)cc3)ccc2n1Cc1cccc(C(F)(F)F)c1` gave HT1080NT lethal -11%, IL1B secr inh -1, DT40 TDP1 no CPT 15µM*, DT40 TDP1 CPT 21µM* and HT1080 IDH1KD tx inconclusive.
For COc1ccc(NC(=O)C(NC(=O)c2ccc(=O)[nH]c2)c2ccc(OC)cc2)cc1 (stereo not drawn) the results were HT1080NT lethal 4%, IL1B secr inh 0, DT40 TDP1 no CPT -5%, DT40 TDP1 CPT 11% and HT1080 IDH1KD tx 11%.
For COC(=O)c1ccc2nc(-c3ccc(F)cc3)c(Cc3cccc(Cl)c3)n2c1 the results were HT1080NT lethal 8%, IL1B secr inh 30, DT40 TDP1 no CPT 18µM*, DT40 TDP1 CPT inconclusive and HT1080 IDH1KD tx 6%.
Screening Cc1ccccc1CNC(=O)c1cnc2sc(N3CCC(C)CC3)nn2c1=O returned DT40 TDP1 no CPT -27% and DT40 TDP1 CPT -23%.
C[C@@H](CN1CCC[C@H]1CN1C(N)=NC[C@@H]1Cc1ccccc1)N1C[C@@H](Cc2ccccc2)N(CCc2ccc(Cl)c(Cl)c2)C1=N was read as HT1080NT lethal 6%, IL1B secr inh -66*, DT40 TDP1 no CPT inconclusive, DT40 TDP1 CPT inconclusive and HT1080 IDH1KD tx -6%.
`O=C1[C@@H](c2ccccc2)CC[C@@H]2C=CC[C@H]3CCN1[C@@H]32` gave HT1080NT lethal 12%, IL1B secr inh 4, DT40 TDP1 no CPT 16µM*, DT40 TDP1 CPT inconclusive and HT1080 IDH1KD tx -1%.
Cc1nn(-c2ccccc2)c(N)c1C1(O)C(=O)N(C(C)C)c2ccccc21 (stereo not drawn) was read as HT1080NT lethal 5%, IL1B secr inh 1, DT40 TDP1 no CPT 8.2µM*, DT40 TDP1 CPT 6.5µM* and HT1080 IDH1KD tx -4%.
`Cc1cc(C)cc(NC(=O)CSCc2cc(=O)c3cc(Cl)ccc3[nH]2)c1` gave DT40 TDP1 no CPT -1% and DT40 TDP1 CPT 8%.
Screening COc1ccc(NC(=O)Cn2c(=O)n(CCc3ccccc3)c(=O)c3sc4ccccc4c32)cc1 returned DT40 TDP1 no CPT -2% and DT40 TDP1 CPT -13%.
Clc1cccc(-c2nc3nc4ccccc4nc3n2Cc2ccccc2)c1 was read as HT1080NT lethal 16%, IL1B secr inh -11, DT40 TDP1 no CPT inconclusive, DT40 TDP1 CPT inconclusive and HT1080 IDH1KD tx 9%.
O=C(N/N=C/c1cn(-c2ccccc2)nc1-c1ccc(F)cc1)c1ccc2c(c1)OCO2 was read as HT1080NT lethal -3%, IL1B secr inh inconclusive, DT40 TDP1 no CPT 18µM*, DT40 TDP1 CPT inconclusive and HT1080 IDH1KD tx -2%.
`CS(=O)(=O)N1CC2CCCN2c2ccc(C(F)(F)F)cc21` (stereo not drawn) gave HT1080NT lethal -4%, IL1B secr inh -9, DT40 TDP1 no CPT -26%, DT40 TDP1 CPT -5% and HT1080 IDH1KD tx 13%.
Screening CCOc1cc(/C=N/N=C/c2ccc(O)c(OCC)c2)ccc1O returned HT1080NT lethal -1%, IL1B secr inh 35, DT40 TDP1 no CPT -8%, DT40 TDP1 CPT -21% and HT1080 IDH1KD tx 3%.
Cc1ccc(S(=O)(=O)N2CCOC2CNC(=O)C(=O)NCCc2c[nH]c3ccccc23)cc1 (stereo not drawn) was read as HT1080NT lethal -6%, IL1B secr inh 11, DT40 TDP1 no CPT inconclusive, DT40 TDP1 CPT inconclusive and HT1080 IDH1KD tx -6%.
For O=C(O)/C(=C\c1cccs1)c1ccc(F)cc1 the results were HT1080NT lethal 0%, IL1B secr inh 0, DT40 TDP1 no CPT 15%, DT40 TDP1 CPT -1% and HT1080 IDH1KD tx 3%.
Screening Cc1sc2ncn(CC(=O)N3CCN(c4ccccc4)CC3)c(=O)c2c1S(=O)(=O)N1CCOCC1 returned HT1080NT lethal 7%, IL1B secr inh 3, DT40 TDP1 no CPT inconclusive, DT40 TDP1 CPT 18% and HT1080 IDH1KD tx 8%.
For Cc1ccc(S(=O)(=O)N2CCCN(S(=O)(=O)c3ccc4ccccc4c3)CC2)cc1 the results were HT1080NT lethal 3%, IL1B secr inh -16, DT40 TDP1 no CPT inconclusive, DT40 TDP1 CPT 8.2µM* and HT1080 IDH1KD tx 5%.
`Cc1ccc(-c2c(C)cc3oc(=O)cc(-c4ccccc4)c3c2C)cc1` gave HT1080NT lethal 1%, IL1B secr inh 40, DT40 TDP1 no CPT 23µM*, DT40 TDP1 CPT inconclusive and HT1080 IDH1KD tx 3%.
`CCOc1ccc(-n2c(-c3ccccc3)c[n+]3c2CCC3)cc1` gave HT1080NT lethal inconclusive, IL1B secr inh -68*, DT40 TDP1 no CPT 1µM*, DT40 TDP1 CPT 1µM* and HT1080 IDH1KD tx 8.2µM*.
For O=C(Nc1cccc2c1CCCC2)c1cc(C2CCCCN2C(=O)CCCc2ccccc2)on1 (stereo not drawn) the results were HT1080NT lethal 0%, IL1B secr inh 0, DT40 TDP1 no CPT inconclusive, DT40 TDP1 CPT 16µM* and HT1080 IDH1KD tx -3%.
For Cc1ccc(Cn2c(CCNc3nc(-c4ccc(C)cc4)cs3)nc3cc(C(=O)NCCCO)ccc32)cc1 the results were HT1080NT lethal -17%, IL1B secr inh -8, DT40 TDP1 no CPT 15µM*, DT40 TDP1 CPT 21µM* and HT1080 IDH1KD tx -25%.
